The supplement of paper PMC11482750
± gives the standard deviation of the averaged measurements.

What was measured:
Experiment in all cases: control-subtracted net OSN firing rate; higher = stronger neuronal activation
Settings in all cases: odorant dilution (vol/vol): 1/100
phenethyl acetate = compound: CC(=O)OCCc1ccccc1 [phenethyl acetate]
How it was run: (§1)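 Single sensillum recordings from palp or antennal sensilla olfactory sensory neurons in 1–5-day-old fed female flies. These were D. melanogaster wild-type, mutant or at1 empty-neuron lines expressing Or42a homologs, or Scaptomyza species. Odorants at 1:100 vol/vol in mineral oil or dimethyl sulfoxide (20 μl on filter paper) were given as 1 s pulses into 16 ml/min filtered air. Spikes were counted over 0.5 s from 0.2 s after onset, background-subtracted, doubled and solvent-corrected. Values are replicate means.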

fenchone = compound: CC12CCC(C1)C(C)(C)C2=O [fenchone]
How it was run: as §1

2-hexanol = compound: CCCCC(C)O [2-hexanol]
How it was run: as §1

4-ethylguaiacol = compound: CCc1ccc(O)c(OC)c1 [4-ethylguaiacol]
How it was run: as §1

methyl salicylate = compound: COC(=O)c1ccccc1O [methyl salicylate]
How it was run: as §1

guaiacol = compound: COc1ccccc1O [guaiacol]
How it was run: as §1

phenethyl alcohol = compound: OCCc1ccccc1 [phenethyl alcohol]
How it was run: as §1

Target | control-subtracted net OSN firing rate (phenethyl acetate) | control-subtracted net OSN firing rate (fenchone) | control-subtracted net OSN firing rate (2-hexanol) | control-subtracted net OSN firing rate (4-ethylguaiacol) | control-subtracted net OSN firing rate (methyl salicylate) | control-subtracted net OSN firing rate (guaiacol) | control-subtracted net OSN firing rate (phenethyl alcohol)
S. hsui pb2a-like | 1 ± 7.1 spikes/s | 140 ± 16 spikes/s | 6 ± 8 spikes/s | 3.33 ± 7.3 spikes/s | 6.33 ± 3.2 spikes/s | 8 ± 7.5 spikes/s | 3.67 ± 9.2 spikes/s
S. hsui pb1a-like | 13.3 ± 16 spikes/s | -0.333 ± 6.4 spikes/s | 96 ± 27 spikes/s | 13.7 ± 5.3 spikes/s | 14.7 ± 17 spikes/s | 16 ± 8.3 spikes/s | 29.7 ± 22 spikes/s
S. pallida pb3a-like | -17.3 ± 8.2 spikes/s | -13 ± 14 spikes/s | 94.3 ± 19 spikes/s | -8 ± 7.3 spikes/s | 6.33 ± 15 spikes/s | -11.7 ± 15 spikes/s | -15.7 ± 12 spikes/s
S. montana pb2b-like | -2.33 ± 4.8 spikes/s | -7.33 ± 4.5 spikes/s | 16.7 ± 14 spikes/s | 16 ± 12 spikes/s | 106 ± 35 spikes/s | 107 ± 49 spikes/s | 18.3 ± 17 spikes/s
S. hsui pb2b-like | 3 ± 4.9 spikes/s | 0.667 ± 7.2 spikes/s | 20 ± 18 spikes/s | 1.67 ± 2.9 spikes/s | 103 ± 43 spikes/s | 111 ± 23 spikes/s | 17.3 ± 21 spikes/s
Canton-S (D. melanogaster) pb1a | 7.11 ± 7.8 spikes/s | 0 ± 8.1 spikes/s | 68.7 ± 32 spikes/s | 1.78 ± 9.1 spikes/s | 6.22 ± 13 spikes/s | 5.33 ± 8.1 spikes/s | 4 ± 8.7 spikes/s
S. montana pb2a-like | 1 ± 6.5 spikes/s | 177 ± 36 spikes/s | 5.67 ± 14 spikes/s | 1.67 ± 7.7 spikes/s | 6 ± 6.3 spikes/s | 6 ± 6.6 spikes/s | 7.67 ± 14 spikes/s
S. montana pb1b-like | 5 ± 7.6 spikes/s | 2.33 ± 18 spikes/s | -16.3 ± 10 spikes/s | 109 ± 14 spikes/s | 7.67 ± 11 spikes/s | 24.7 ± 14 spikes/s | -7 ± 20 spikes/s
S. flava pb2a-like | 3 ± 11 spikes/s | 213 ± 48 spikes/s | 5.67 ± 11 spikes/s | 1.67 ± 6.6 spikes/s | 3 ± 8.7 spikes/s | 0 ± 13 spikes/s | 1.33 ± 4.7 spikes/s
S. flava pb3b-like | 2.67 ± 5 spikes/s | 0 ± 5.4 spikes/s | -1 ± 27 spikes/s | 14.7 ± 34 spikes/s | 7.67 ± 26 spikes/s | 8.33 ± 15 spikes/s | 2.67 ± 6.8 spikes/s
S. hsui pb3a-like | -5.67 ± 12 spikes/s | -7 ± 11 spikes/s | 145 ± 27 spikes/s | -3.33 ± 10 spikes/s | 8 ± 8.1 spikes/s | -5.33 ± 14 spikes/s | -0.333 ± 7.4 spikes/s
S. montana pb3a-like | 97 ± 35 spikes/s | -2.33 ± 6.9 spikes/s | 5.67 ± 13 spikes/s | -8.67 ± 17 spikes/s | 3.33 ± 9.9 spikes/s | -4.33 ± 12 spikes/s | -3.33 ± 15 spikes/s
S. flava pb2b-like | 4.33 ± 11 spikes/s | -3.67 ± 6.9 spikes/s | 11.7 ± 17 spikes/s | 15 ± 14 spikes/s | 111 ± 28 spikes/s | 121 ± 31 spikes/s | 10 ± 17 spikes/s
S. pallida pb3b-like | -18.7 ± 18 spikes/s | -17 ± 12 spikes/s | -5.67 ± 12 spikes/s | -9.33 ± 13 spikes/s | 14.7 ± 24 spikes/s | -12.7 ± 18 spikes/s | -9.33 ± 19 spikes/s
S. montana pb1a-like | 6.33 ± 9.6 spikes/s | 0 ± 12 spikes/s | 123 ± 17 spikes/s | -0.333 ± 2.9 spikes/s | 5.67 ± 11 spikes/s | 26.3 ± 13 spikes/s | 82.7 ± 34 spikes/s
Canton-S (D. melanogaster) pb2a | 0.286 ± 4.5 spikes/s | 166 ± 26 spikes/s | 3.43 ± 4.9 spikes/s | 4.86 ± 4.6 spikes/s | 3.43 ± 3.4 spikes/s | 6.86 ± 8.1 spikes/s | 6.29 ± 5.3 spikes/s
S. hsui pb1b-like | 1 ± 7 spikes/s | -3.67 ± 6.1 spikes/s | -11.7 ± 9.8 spikes/s | 111 ± 24 spikes/s | -4.67 ± 8.6 spikes/s | 78 ± 26 spikes/s | -11 ± 8.7 spikes/s
Canton-S (D. melanogaster) pb1b | -2 ± 8.4 spikes/s | 1.33 ± 9.9 spikes/s | -6.67 ± 6.2 spikes/s | 110 ± 36 spikes/s | -3.78 ± 12 spikes/s | 38 ± 29 spikes/s | 4.67 ± 5.4 spikes/s
S. pallida pb1b-like | -5.67 ± 17 spikes/s | -4.33 ± 7 spikes/s | -9 ± 8.8 spikes/s | 90 ± 36 spikes/s | 1.33 ± 16 spikes/s | 8.67 ± 28 spikes/s | 0.667 ± 14 spikes/s
S. flava pb3a-like | 160 ± 17 spikes/s | -2.67 ± 5.6 spikes/s | 6 ± 10 spikes/s | -3.33 ± 9.6 spikes/s | 5.67 ± 12 spikes/s | -5.33 ± 6.2 spikes/s | -3.33 ± 6.8 spikes/s
S. pallida pb2b-like | -0.333 ± 8.7 spikes/s | -3.33 ± 8.8 spikes/s | 27 ± 9.9 spikes/s | 24 ± 19 spikes/s | 72 ± 19 spikes/s | 75.7 ± 20 spikes/s | 15 ± 11 spikes/s
Canton-S (D. melanogaster) pb3a | 0 ± 9.4 spikes/s | -2.83 ± 8.3 spikes/s | 15.8 ± 18 spikes/s | 7.5 ± 8.4 spikes/s | 6.33 ± 7.3 spikes/s | 2.33 ± 8.2 spikes/s | 7.67 ± 9.3 spikes/s
S. pallida pb2a-like | 5 ± 5.3 spikes/s | 137 ± 13 spikes/s | 5.67 ± 6.6 spikes/s | 5.33 ± 4.8 spikes/s | 6.33 ± 3.9 spikes/s | 6.67 ± 4.8 spikes/s | 9.67 ± 8.8 spikes/s
S. montana pb3b-like | -2.67 ± 9.3 spikes/s | -1 ± 4.7 spikes/s | 4 ± 7.7 spikes/s | -3.67 ± 9.5 spikes/s | 2.33 ± 11 spikes/s | -1.67 ± 5.4 spikes/s | -3.67 ± 8.9 spikes/s
Canton-S (D. melanogaster) pb3b | 153 ± 48 spikes/s | -2.83 ± 8.6 spikes/s | 1.5 ± 8.7 spikes/s | 0 ± 8.9 spikes/s | 0.833 ± 6.5 spikes/s | -2.5 ± 6.4 spikes/s | 1.33 ± 8.5 spikes/s
S. flava pb1a-like | 7.33 ± 6.5 spikes/s | 1.33 ± 6.5 spikes/s | 111 ± 28 spikes/s | -5 ± 7.8 spikes/s | 6.67 ± 15 spikes/s | 4 ± 10 spikes/s | 82.7 ± 46 spikes/s
S. pallida pb1a-like | 26.7 ± 30 spikes/s | -3.67 ± 8.8 spikes/s | 88.3 ± 13 spikes/s | 0.667 ± 8.8 spikes/s | 15.3 ± 34 spikes/s | 42 ± 22 spikes/s | 23 ± 38 spikes/s
Canton-S (D. melanogaster) pb2b | -3.43 ± 6.8 spikes/s | -6.86 ± 10 spikes/s | -2.57 ± 8.5 spikes/s | -1.43 ± 7.1 spikes/s | 10.6 ± 10 spikes/s | 145 ± 52 spikes/s | 1.14 ± 10 spikes/s
S. hsui pb3b-like | -7 ± 2.1 spikes/s | -2.67 ± 6.5 spikes/s | -6.67 ± 6.8 spikes/s | -5.67 ± 2.9 spikes/s | 1.33 ± 5.8 spikes/s | -2.33 ± 4.5 spikes/s | -2.67 ± 5 spikes/s
S. flava pb1b-like | -3.67 ± 9.3 spikes/s | 2 ± 13 spikes/s | -26.7 ± 21 spikes/s | 97 ± 18 spikes/s | -5.33 ± 20 spikes/s | 9.67 ± 7.5 spikes/s | -6 ± 20 spikes/s
